Experimental data from PubChem BioAssay AID1159580 (chemical genetic matrix, 2015).
Values joined by “and” are separate entries in the source; they are usually repeats but may differ in a detail not shown here. Equal values may be shown once. In all, about 5,500 compounds went through this assay and about 2,000 (36%) were called active. Not shown: some 18% with an inconclusive outcome. Rule as the data show it: active = normalized growth mostly below about 0.91 (no sharp cut-off); inconclusive = no clear call, values can overlap the other calls; inactive = mostly above about 0.92. The list shows a part of the results.

Assay: chemical genetic growth profiling, strain panel (AID 1159580);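 also: tested at 20 µM; growth read once vehicle control cultures reached saturation at 30 °C; 1 = growth at the plate median or of vehicle wells; lower values mean less growth of the strain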
Conditions: S. cerevisiae deletion strains, growth OD

Measured: normalized growth

Nc1ccn(C2O[C@H](CO)[C@@H](O)[C@H]2O)c(=O)n1 (some centres undefined)
inactive: locus YAL021C, strain ccr4, active compounds read low 0.985 | locus YAL026C, strain drs2, active compounds read low 0.983 | locus YAL030W, strain snc1, active compounds read low 0.982 | locus YBL061C, strain skt5, active compounds read low 0.996 | locus YBR009C, strain hhf1, active compounds read low 0.997 | locus YBR021W, strain FUR4, active compounds read low 1.02 | locus YBR023C, strain chs3, active compounds read low 1 | locus YBR171W, strain sec66, active compounds read low 0.991 | locus YBR229C, strain ROT2, active compounds read low 0.997 | locus YBR231C, strain swc5, active compounds read low 0.987 | locus YBR279W, strain paf1, active compounds read low 0.995 | locus YCL011C, strain gbp2, active compounds read low 0.991 | locus YCL016C, strain dcc1, active compounds read low 1 | locus YCL029C, strain bik1, active compounds read low 1.01 | locus YCL061C, strain MRC1, active compounds read low 0.992 | locus YCL069W, strain vba3, active compounds read low 0.992 | locus YCR088W, strain abp1, active compounds read low 0.985 | locus YDL005C, strain med2, active compounds read low 0.983 | locus YDL035C, strain GPR1, active compounds read low 1.01 | locus YDL040C, strain nat1, active compounds read low 0.987 | locus YDL074C, strain BRE1, active compounds read low 1.03 | locus YDL101C, strain DUN1, active compounds read low 1.02 | locus YDL185W, strain tfp1, active compounds read low 1.03 | locus YDL192W, strain arf1, active compounds read low 1.01 | locus YDR001C, strain nth1, active compounds read low 0.977 | locus YDR069C, strain doa4, active compounds read low 0.992 | locus YDR101C, strain arx1, active compounds read low 1.03 | locus YDR137W, strain rgp1, active compounds read low 0.982 | locus YDR150W, strain NUM1, active compounds read low 0.962 | locus YDR159W, strain sac3, active compounds read low 0.982 | locus YDR162C, strain NBP2, active compounds read low 1 | locus YDR195W, strain ref2 0.974 | locus YDR297W, strain sur2, active compounds read low 0.982 | locus YDR318W, strain mcm21, active compounds read low 0.998 | locus YDR334W, strain swr1, active compounds read low 0.981 | locus YDR335W, strain msn5, active compounds read low 0.982 | locus YDR388W, active compounds read low 1 | locus YDR392W, strain spt3, active compounds read low 0.995 | locus YDR502C, strain sam2, active compounds read low 1.01 | locus YEL003W, strain gim4, active compounds read low 0.99 | locus YEL037C, strain rad23, active compounds read low 0.991 | locus YEL061C, strain CIN8 (second series), active compounds read low 0.983 | locus YEL061C, strain CIN8, active compounds read low 1.01 | locus YER015W, strain faa2, active compounds read low 1.01 | locus YER016W, strain bim1, active compounds read low 0.987 | locus YER110C, active compounds read low 1.01 | locus YER111C, strain swi4, active compounds read low 0.982 | locus YER155C, strain BEM2 (second series), active compounds read low 0.975 | locus YER155C, strain BEM2, active compounds read low 1 | locus YER167W, strain BCK2, active compounds read low 0.987 | locus YFR010W, strain ubp6, active compounds read low 0.972 | locus YGL078C, strain dbp3, active compounds read low 1.01 | locus YGL086W, strain mad1, active compounds read low 1.03 | locus YGL167C, strain pmr1, active compounds read low 0.997 | locus YGL173C, strain kem1, active compounds read low 0.995 | locus YGL227W, strain vid30, active compounds read low 0.993 | locus YGL240W, strain doc1, active compounds read low 1.01 | locus YGL248W, strain PDE1, active compounds read low 0.991 | locus YGL253W, strain hxk2, active compounds read low 0.996 | locus YGR078C, strain PAC10, active compounds read low 1.02 | locus YGR135W, strain pre9, active compounds read low 1 | locus YGR252W, strain gcn5, active compounds read low 0.993 | locus YHR013C, strain ard1, active compounds read low 1.01 | locus YHR027C, strain rpn1, active compounds read low 0.989 | locus YHR030C, strain SLT2, active compounds read low 1.01 and 1 | locus YHR079C, strain IRE1 (second series), active compounds read low 1 | locus YHR079C, strain IRE1, active compounds read low 0.995 | locus YHR094C, strain hxt1, active compounds read low 1.01 | locus YHR129C, strain ARP1, active compounds read low 1.01 | locus YHR142W, strain chs7, active compounds read low 0.999 | locus YHR200W, strain rpn10, active compounds read low 1.02 | locus YIL066C, strain RNR3, active compounds read low 0.995 | locus YIL073C, strain SPO22, active compounds read low 1.02 | locus YIL125W, strain kgd1, active compounds read low 1.01 | locus YIR030C, strain dcg1, active compounds read low 1.01 | locus YJL092W, strain hpr5, active compounds read low 0.988 | locus YJL095W, strain BCK1 (second series), active compounds read low 0.995 | locus YJL095W, strain BCK1, active compounds read low 1.06 and 1 | locus YJL115W, strain asf1, active compounds read low 0.975 | locus YJL129C, strain trk1, active compounds read low 0.995 | locus YJL134W, strain LCB3, active compounds read low 0.999 | locus YJL154C, strain vps35, active compounds read low 0.978 | locus YJL164C, strain tpk1, active compounds read low 1 | locus YJL166W, strain qcr8, active compounds read low 0.999 | locus YJL168C, strain set2, active compounds read low 0.999 | locus YJL187C, strain SWE1 (second series), active compounds read low 1.04 | locus YJL187C, strain SWE1, active compounds read low 0.987 | locus YJR043C, strain POL32, active compounds read low 1 | locus YJR066W, strain TOR1, active compounds read low 0.909
